{"source": "PubChem BioAssay", "note": "Activity calls are given as the source filed them.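 Rule for the calls: active = inhibition at or above 50% relative to wild type and mutant plate controls; inactive = inhibition below 50%.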"}
{"assay": "loss of swimming-algae plug formation – whole organism, Chlamydomonas reinhardtii, WT vs cilia-less mutant, absorbance, 96-well, primary screen (AID 463189);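 note: 0% = wild type cc124 cells in DMSO and 100% = ciliumless bld1 mutant cells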", "conditions": "Chlamydomonas reinhardtii gravitaxis, OD600 absorbance, 2 days; at 10 µM; stronger effect = higher value"}
{"compound": "N#Cc1cc2nc(O)c(O)nc2cc1[N+](=O)[O-]", "inhibition": "1.78% (inactive)"}
{"compound": "Nc1nc2c(ncn2COC(CO)CO)c(=O)[nH]1", "inhibition": "3.53% (inactive)"}
{"compound": "COc1ccc2[nH]cc(CCNC(C)=O)c2c1", "inhibition": "13.5% (inactive)"}
{"compound": "CC(N)=NCc1cccc(CN)c1", "inhibition": "7.48% (inactive)"}
{"compound": "OC[C@H]1O[C@@H](n2cnc3c(NC4CCCCC4)ncnc32)[C@H](O)[C@@H]1O", "inhibition": "4.21% (inactive)"}
{"compound": "Cn1c(=O)c2[nH]c(-c3ccccc3)nc2n(C)c1=O", "inhibition": "-0.378% (inactive)"}
{"compound": "OC[C@H]1O[C@@H](n2cnc3c(NCCc4ccccc4)ncnc32)C(O)[C@H]1O", "note": "(stereo not given in full)", "inhibition": "-17% (inactive)"}
{"compound": "CC1=C(C(=O)O)N2C(=O)[C@@H](NC(=O)C(N)C3=CCC=CC3)[C@H]2SC1", "note": "(stereo not given in full)", "inhibition": "6.7% (inactive)"}
{"compound": "O=S(=O)(NCCNC/C=C/c1ccc(Br)cc1)c1cccc2cnccc12", "inhibition": "19.5% (inactive)"}
{"compound": "CC(C)COCC(CN(Cc1ccccc1)c1ccccc1)N1CCCC1", "note": "(stereo not given)", "inhibition": "-3.6% (inactive)"}
{"compound": "N[C@@H](CCCC(=O)O)C(=O)O", "inhibition": "6.53% (inactive)"}
{"compound": "N[C@H]1CONC1=O", "inhibition": "6.36% (inactive)"}
{"compound": "Nc1ccn([C@H]2CC[C@@H](CO)O2)c(=O)n1", "inhibition": "-7.35% (inactive)"}
{"compound": "Cc1cccc(C#Cc2ccccc2)n1", "inhibition": "8.4% (inactive)"}
{"compound": "Nc1c(S(=O)(=O)O)cc(Nc2ccc(Nc3nc(Cl)nc(Nc4ccc(S(=O)(=O)O)cc4)n3)c(S(=O)(=O)O)c2)c2c1C(=O)c1ccccc1C2=O", "inhibition": "8.09% (inactive)"}
{"compound": "C[N+](C)(C)CCO", "inhibition": "2.98% (inactive)"}
{"compound": "COc1cc2c(cc1OC)-c1cc(=Nc3c(C)cc(C)cc3C)n(C)c(=O)n1CC2", "inhibition": "10.5% (inactive)"}
{"compound": "CC(C)=CCC/C(C)=C/CC/C(C)=C/CSc1ccccc1C(=O)O", "inhibition": "-8.73% (inactive)"}
{"compound": "Cc1cc(C)c(/C=C2\\C(=O)Nc3ccccc32)[nH]1", "inhibition": "25.9% (inactive)"}
{"compound": "c1cnc(N2CCN(Cc3ccc4c(c3)OCO4)CC2)nc1", "inhibition": "0.952% (inactive)"}
{"compound": "CC(=O)c1ccc(S(=O)(=O)NC(=O)NC2CCCCC2)cc1", "inhibition": "-5.49% (inactive)"}
{"compound": "CN1CCC[C@H]1c1cccnc1", "inhibition": "0.862% (inactive)"}
{"compound": "CCCC(=O)NCCc1c2n(c3ccc(OC)cc13)CCCc1ccccc1-2", "inhibition": "5.19% (inactive)"}
{"compound": "CCCCCC(O)c1cccc(OCc2ccc3ccccc3n2)c1", "note": "(stereo not given)", "inhibition": "3.99% (inactive)"}
{"compound": "N.N.O=C(O)C1(C(=O)O)CCC1.[Pt+2]", "inhibition": "3.35% (inactive)"}
{"compound": "CCNC(=O)N1CCN(CCCC(c2ccc(F)cc2)c2ccc(F)cc2)CC1", "inhibition": "133% (active)"}
{"compound": "COC(=O)[C@@H]1[C@H]2C[C@H]3c4[nH]c5ccccc5c4CCN3C[C@@H]2CC[C@@H]1O", "inhibition": "8.68% (inactive)"}
{"compound": "Nc1nc(Cl)nc2c1ncn2[C@@H]1O[C@H](COP(=O)(O)OP(=O)(O)OP(=O)(O)O)[C@H](O)C1O", "note": "(stereo not given in full)", "inhibition": "0.076% (inactive)"}
{"compound": "NC(=O)c1ccccc1", "inhibition": "-2.55% (inactive)"}
{"compound": "CCC(C)N(C)C(=O)c1cc2ccccc2c(-c2ccccc2Cl)n1", "note": "(stereo not given)", "inhibition": "2.31% (inactive)"}
{"compound": "NOCC(=O)O", "inhibition": "-13.3% (inactive)"}
{"compound": "OCC1NCC(O)C(O)C1O", "note": "(stereo not given)", "inhibition": "-0.461% (inactive)"}
{"compound": "COc1cc2nc(N3CCN(C(=O)OCc4ccccc4)C(C(=O)NC(C)(C)C)C3)nc(N)c2cc1OC", "note": "(stereo not given)", "inhibition": "-7.21% (inactive)"}
{"compound": "COc1cc(=O)n(C)c2c(OCC(O)C(C)(C)O)cccc12", "note": "(stereo not given)", "inhibition": "-8.37% (inactive)"}
{"compound": "COC(=O)c1c(C)[nH]c(C)c1C(=O)c1ccccc1Cc1ccccc1", "inhibition": "0.163% (inactive)"}
{"compound": "COC1(C2=NCCN2)COc2ccccc2O1", "note": "(stereo not given)", "inhibition": "7.5% (inactive)"}
{"compound": "CCOC(=O)C12CC1/C(=N/O)c1ccccc1O2", "note": "(stereo not given)", "inhibition": "6.31% (inactive)"}
{"compound": "NCCSSCCN", "inhibition": "6.01% (inactive)"}
{"compound": "O=C1CC2(CCCC2)CC(=O)N1CCCCN1CCN(c2ncccn2)CC1", "inhibition": "3.65% (inactive)"}
{"compound": "Cn1c(=O)c2c(ncn2C)n(C)c1=O", "inhibition": "1.74% (inactive)"}
